The entries come from a sample that favours hits as a whole.
Pf Dd2 inh: Plasmodium falciparum Dd2 growth inhibition; P. falciparum Dd2 growth, SYBR Green, 72 h; Potency, µM (titrated, usually from 28.9 µM), actives largely listed as inhibitors; 4.3% of 120,000 active; AID 1347417; active = well fitted inhibition curve with a large enough effect; also: nearly all actives have a fitted effect of over 65% in size
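Readout: SYBR Green fluorescence, 485 nm excitation, 535 nm emission, after ~16 h lysis at 37C. Before that, Dd2-infected red cells (2.5% hematocrit) grew 72 h with compound, 29 uM top final concentration.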
Hits are given with their value; 0 = inactive; [ ] = another dose, or the depositor's remark.

SMILES | Pf Dd2 inh
CCOc1ccc(NC(=O)c2sc3nc4n(c(=O)c3c2C)CCCC4)cc1 | 0
CN(C)S(=O)(=O)N1CCCN(Cc2ccncc2)C(c2ccccc2)CC(=O)NCC1 (configuration not stated) | 10µM
Cc1nc(N2CCC(NC(=O)c3cccnc3)CC2)cc(C(F)(F)F)n1 | 0
COc1ccc(C(=O)NC2CCN(C(=O)c3cc4c(=O)[nH]c(C)cn4n3)CC2)cc1 | 0
CCN(CC)Cc1cnc2c(C(=O)NCCc3c[nH]c4ccccc34)cnn2c1 | 8.9µM
COc1ccc(C2C(C(=O)Nc3ccc(Cl)cc3)=C(C)Nc3nc(SCc4cccc(C)c4)nn32)cc1OC (configuration not stated) | 0
Cc1ccc(CNC(=O)c2ccc3c(c2)N(Cc2cccc(Cl)c2)C(=O)CS3)cc1 | 0
COC(=O)c1ccccc1NC(=O)Cn1c(=O)n(CCC(=O)NCc2ccccc2OC)c(=O)c2ccccc21 | 0
NC(=O)c1cccc(CN2CCC3(Cc4ccccc4N(C(=O)C4CCCC4)C3)C2)c1 (configuration not stated) | 0
Cc1ccc(CNC(=O)c2ccc3nc(SCc4ccc(F)cc4)[nH]c3c2)cc1 | 0
COc1cc(C(=O)N2CCC(Cc3nc(-c4ccc(F)cc4)no3)CC2)cc(OC)c1OC | 0
Cc1nonc1CC(=O)N1CCC(c2nnc(Cn3cccn3)n2C)CC1 | 0
Cc1ccc(CSC2=Nc3ccccc3C3=NC(CC(=O)NCc4cccs4)C(=O)N23)c(C)c1 (configuration not stated) | 0
c1cncc(-c2cc(-c3cccc4cc[nH]c34)cn3cncc23)c1 | 10µM
O=C(CCc1ccccc1)NCCC1CCN(C(=O)Nc2ccccc2)CC1 | 0
COCC1CN(C(C)=O)CC12CCN(S(=O)(=O)c1cccs1)CC2 (configuration not stated) | 0
Cc1oc2c(c1C(=O)NCc1cccnc1)CN(Cc1ccc(F)cc1)CC2 | 0
CN1C(=O)C2(CCCN(C(=O)c3ccc(=O)[nH]c3)C2)c2ccccc21 (configuration not stated) | 0
O=c1n(CC2CC2)nc2n1CCNCC2 | 0
O=C1[C@@H]2C[C@@H](CN2C2CCOCC2)Oc2ccccc2N1Cc1ccccn1 | 0
COc1ccc(S(=O)(=O)n2nc(C)c(S(=O)(=O)N3CCC(C)CC3)c2C)cc1OC | 0
O[C@H]1CC[C@@H](Cc2cc(-c3ccccc3)on2)O[C@@H]1CNC1CCCCC1 | 4.5µM
CCOC(=O)c1ccc(NC(=O)C2CCN(S(=O)(=O)c3ccc(C)cc3)CC2)cc1 | 0
Cc1ccc(C)c(OCCn2cc(C(=O)c3ccco3)c3ccccc32)c1 | 1µM
CC(C)OCCCNC(=O)c1ccc(CSc2nc3cccnc3n2Cc2ccccc2)cc1 | 0
SMILES | Pf Dd2 inh
Cc1ccc(OCc2nc(C3CCNC3)no2)cc1 (configuration not stated) | 0
Cn1cnc(S(=O)(=O)N2CCC3(CC2)CC(CC(=O)NC2CC2)CCO3)c1 (configuration not stated) | 0
COc1ccc(N2CC(NC(=O)c3ccc(S(=O)(=O)N4CCCCC4)cc3)CC2=O)cc1OC (configuration not stated) | 0
O=C(CCC(=O)N1CC2CCCN2c2ccccc21)NCc1cccc(Cl)c1 (configuration not stated) | 0
COc1ccc(Cn2c(C(=O)O)c(CNC3CCCC3)c3ccc(C)cc32)cc1 | 0
CN1CCCN(C[C@@H]2CN(C(=O)CCc3ccc(F)cc3)C[C@@H]2CO)CC1 | 0
Cc1cc(C)nc(NS(=O)(=O)c2ccc(NC(=O)COc3ccc(Cl)cc3C)cc2)n1 | 0
COCC(=O)N[C@@H]1CN(C(=O)c2cccc(C)c2)CC[C@@H]1c1nc(C)no1 | 0[5.79 µM]
COc1ccc(Cl)cc1NC(=O)CN1C(=O)NC2(CCCCC2)C1=O | 0
CNCc1cccc(C(F)(F)F)c1 | 0
CN1CCCCC12Cc1ccccc1CN(C(=O)c1ccccc1)C2 (configuration not stated) | 8.91µM
CC(C)(C)c1nc(C(=O)NCCc2ccc(Cl)cc2)n2ccncc12 | 2.24µM
CC(C)n1cc(CN2CCC(Oc3ccc(C(=O)NC4CCCC4)cc3Cl)CC2)cn1 | 0
COc1cccc(N2C(=O)NC(=NC3CCCCC3)C23CCN([S+](=O)([O-])c2cccs2)C3)c1 (configuration not stated) | 0
CNC(=O)[C@@H]1CN(C(=O)Cc2c(C)noc2C)C[C@H]1c1nc(C)no1 | 0
O=C(NC1CCCN(c2cc(-c3ccc(F)cc3)[nH]n2)C1)c1ccncc1 (configuration not stated) | 0
COc1cc(OC)c(OC)cc1CNCCSc1nnnn1-c1ccccc1 | 0[0.594 µM]
CCN(CC)Cc1nc(C2(O)CCN(CCC(C)C)CC2)cs1 | 16µM
O=C1CC2CCN(Cc3cscn3)CC2CCN1 (configuration not stated) | 0
CCOc1ccc(NC(=O)Cn2c(=O)c(-c3noc(CC)n3)c3n(c2=O)CCCC3)cc1 | 0
CCc1noc(-c2cccn3c(CNC(=O)C4CC4)nnc23)n1 | 0
COCCN1C(=O)[C@@H]2C[C@@H](CN2C(=O)c2ccccc2)Oc2ccccc21 | 0
COc1ccc2c(CNCCc3ccco3)c(C(=O)O)n(Cc3ccc(C)cc3)c2c1 | 0
O=c1oc2c3c(ccc2c2ccccc12)OCN(Cc1cccc(Cl)c1)C3 | 10µM
COC(=O)c1ccc2nc(C[C@@H]3C[C@@H](C(C)C)[C@H](CNC(=O)COCC(=O)O)C=C3C)[nH]c2c1 | 0
SMILES | Pf Dd2 inh
O=C(Cn1cccc1-c1nc(-c2ccc(F)cc2)no1)Nc1ccc(Cl)cc1 | 0
CCNC(=O)N1CCc2nc(N3CCN(CC)CC3)sc2C1 | 0
CC1CCCC2(C1)OCC(C(=O)NCc1ccccc1)N2C(=O)c1ccccc1F (configuration not stated) | 0
O=C1Nc2ccccc2C12CCN(S(=O)(=O)c1cccs1)C2 (configuration not stated) | 0
c1cnc2nc(C3CCNCC3)[nH]c2c1 | 0
COc1ccc(CCNC(=O)c2c(C)nn(-c3ccc(F)cc3)c2-n2cccc2)cc1OC | 0
c1coc(-c2noc(CCCc3nc(C4CCOC4)no3)n2)c1 (configuration not stated) | 0
CCC[C@@H]1CN(S(=O)(=O)c2ccc(OC(F)F)cc2)C[C@H]1N(C)C | 5.62µM
O=S(=O)(c1cccs1)N1CCCC2(C1)Nc1cccnc1NC2=NC1CCCC1 (configuration not stated) | 0[5.79 µM]
COc1ccc(NC(=O)c2cnc3c(c2)N(C(=O)Cc2cccc(C(F)(F)F)c2)CCC3)cn1 | 0
Fc1ccc(CN2CCOC[C@H](Oc3ccccc3)C2)cc1 | 13µM
CC(C)(C)C(=O)Nc1cccc(-c2cn3cccnc3n2)c1 | 0
COc1cccc(S(=O)(=O)N2CCCC(c3nn[nH]n3)C2)c1 (configuration not stated) | 0
CCOC(=O)c1cccc(NC(=O)N2CC=C(c3c[nH]c4ccccc34)CC2)c1 | 6.3µM
COc1ccccc1CCNC(=O)Cc1c(C)c2c(cc(C)c3c(C)c(C)oc32)oc1=O | 0
Cc1cccc(N2C(=O)N(Cc3cc(=O)n4ccccc4n3)c3ccccc3S2(=O)=O)c1 | 0
O=C1Cc2c(-c3ccccc3Cl)n[nH]c2CN1Cc1ccccc1 | 0
O=C(NCc1ccco1)c1ccc(Cn2c(SCc3ccccc3)nc3cccnc32)cc1 | 0
COc1ccc(C(=O)N2CCc3ccc(C(=O)NCc4cccs4)cc32)cc1 | 0
COc1ccc(CCC(=O)N2CCC3(CC2)CC(Cc2nc(-c4cnccn4)no2)CCO3)cc1 (configuration not stated) | 0

Assay outcomes as filed in PubChem.
